# TMEM16A inh – TMEM16A chloride channel inhibitors, primary screen, cell-based, HTS. normalized B-score (activity score, 25-100; higher = stronger inhibition) at 10 µM. 310,000 compounds, 1.2% hits. HEK293 TMEM16A/YFP iodide influx fluorescence, ionomycin;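 active = ratio plate-corrected score three or more library SD toward inhibition, starting fluorescence score within five deviations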;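 also: score derived from kinetic fluorescence span divided by baseline fluorescence per well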
# Target sequence (Q8BHY3 whole entry, looked up): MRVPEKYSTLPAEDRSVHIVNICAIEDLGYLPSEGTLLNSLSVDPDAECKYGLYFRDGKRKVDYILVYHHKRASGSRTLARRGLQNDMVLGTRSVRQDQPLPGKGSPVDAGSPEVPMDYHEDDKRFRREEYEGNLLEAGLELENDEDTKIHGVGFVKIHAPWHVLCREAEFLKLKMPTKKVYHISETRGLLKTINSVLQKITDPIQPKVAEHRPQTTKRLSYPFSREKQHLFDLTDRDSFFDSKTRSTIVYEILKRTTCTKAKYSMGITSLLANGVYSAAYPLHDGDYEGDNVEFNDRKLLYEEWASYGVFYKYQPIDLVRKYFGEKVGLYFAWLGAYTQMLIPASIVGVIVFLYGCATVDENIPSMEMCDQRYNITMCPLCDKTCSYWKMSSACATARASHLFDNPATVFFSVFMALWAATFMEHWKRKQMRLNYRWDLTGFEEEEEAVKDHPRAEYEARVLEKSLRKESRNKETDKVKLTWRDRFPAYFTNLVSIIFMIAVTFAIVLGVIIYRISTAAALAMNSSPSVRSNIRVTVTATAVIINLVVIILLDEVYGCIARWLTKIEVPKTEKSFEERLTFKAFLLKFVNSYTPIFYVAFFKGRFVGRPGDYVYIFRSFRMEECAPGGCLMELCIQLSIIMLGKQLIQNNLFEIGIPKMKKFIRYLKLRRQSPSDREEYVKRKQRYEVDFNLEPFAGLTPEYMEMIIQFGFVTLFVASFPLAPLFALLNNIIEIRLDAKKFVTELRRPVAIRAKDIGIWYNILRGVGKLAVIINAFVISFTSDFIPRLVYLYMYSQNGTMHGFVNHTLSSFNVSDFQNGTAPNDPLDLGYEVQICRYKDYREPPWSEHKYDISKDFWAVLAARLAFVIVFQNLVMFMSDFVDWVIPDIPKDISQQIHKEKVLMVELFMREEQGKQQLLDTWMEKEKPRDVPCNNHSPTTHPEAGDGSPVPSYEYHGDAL
# MEKK2 WT-MEK5 – modulators of MEK5 binding to wildtype MEKK2, primary screen, biochemical, multiplex bead flow cytometry, Alexa488-MEK5 | binding response (% of control), % at 10 µM | Alexa488-MEK5 binding to MEKK2 WT; actives lie on both sides | Mitogen-activated protein kinase kinase kinase 2 (Homo sapiens), Q9Y2U5 | 290,000 compounds, 1.1% hits; in the data active = binding response below about 67% or above about 130%
# MEKK2mut PB1 HTS – MEK5 binding signal on mutant MEKK2 PB1, primary screen, biochemical, multiplex bead flow cytometry, Alexa488-MEK5 | Alexa488-MEK5 binding to MEKK2 mutant | percent response, % at 10 µM | 290,000 compounds, 0.35% hits | AID 1530, 2009; in the data active = percent response above about 24%, passing the limit was not always enough
# NTR1 ag – agonists of human NTR1, primary screen, imaging, U2OS cells, beta-arrestin-GFP, high content | NTR1-U2OS beta-arrestin-GFP spot imaging, agonist mode | activation, % at 20 µM | 330,000 compounds, 0.17% hits | AID 493036, 2011;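 active = activation at or above 40% of the spot to cytoplasm intensity ratio, with at least 20 cells analyzed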;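 also: 0% = DMSO without peptide and 100% = 100 nM NTR1 peptide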
# TMEM16A act – TMEM16A chloride channel activators or potentiators, primary screen, cell-based, HTS; HEK293 TMEM16A/YFP-H148Q/I152L, iodide quench fluorescence; active compounds read low; 340,000 compounds, 0.3% hits; B-score at 10 µM;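 active = fluorescence-ratio B-score plate-corrected deviation score at least 3 library SD below zero, with starting fluorescence score within 5 deviations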;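 also: channel opened by trigger with iodide after compound preincubation; score built on the fluorescence ratio of max minus min over baseline; more negative score means more quench and so TMEM16A activation or potentiation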
# MEKK3 PB1 HTS – modulators of MEKK3-MEK5 PB1 binding, primary screen, biochemical, wildtype MEKK3, multiplex bead flow cytometry, Alexa488-MEK5; Mitogen-activated protein kinase kinase kinase 3 (Homo sapiens), Q99759; bead-based flow cytometry, Alexa488-MEK5 binding to MEKK3; actives lie on both sides; 0 = blocked by unlabeled MEK5, 100 = vehicle; binding response (% of control), % at 10 µM; 290,000 compounds, 1.4% hits; AID 1529, 2009;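 active = binding response more than 3 SD above or below the average of its plate-row segment, actives on both sides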;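 also: Alexa488 bead fluorescence after subtracting the streptavidin-only scavenger bead signal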
# * = called active by the depositor; i = inactive; ? = inconclusive; . = no result shown. Rows were chosen to be rich in hits. Some 3.4% of all compounds tested hit in one or more screens of this group.
SMILES,TMEM16A inh,MEKK2 WT-MEK5,MEKK2mut PB1 HTS,NTR1 ag,TMEM16A act,MEKK3 PB1 HTS
O=C(NNC(=O)c1cccc2ccccc12)c1ccc(-c2ccccc2)cc1,i,105,0,16,-15*,100
Fc1ccccc1Cn1c2[n+](c3ccc(C(F)(F)F)cc31)CCCCC2,i,97,-2,1,i,102
CCCCn1c(NC(=O)CC)c(C#N)c2nc3ccccc3nc21,i,100,1,2,i,107
Cc1ccc(Cn2cnc3c(cnn3-c3ccc(F)cc3)c2=O)cc1,i,104,5,1,i,102
COc1ccc(C(C)=O)cc1COC(=O)c1cc(C)oc1C,i,102,2,1,-11*,100
O/C(=C\c1nc2ccccc2nc1/C=C(\O)c1ccccc1)c1ccccc1,i,20*,9,0,i,81
O=C(Nc1cccc2c1[nH]c1ccccc12)C(F)(F)F,25*,93,2,-1,i,84
COC(=O)c1scc(C)c1NC(=O)Nc1ccccc1,25*,104,-3,-2,i,104
Cc1cc(CNC(=O)C2(C(F)(F)F)CC(CCCO)CCCO2)nn1C (centres undefined),i,97,-3,-1,i,100
COc1ccc(CC(=O)OCC(=O)N2CCc3ccccc32)cc1OC,.,.,.,1,-25*,.
O=S(=O)(c1ccc(OC(F)(F)F)cc1)N1CCC(O)(c2cccc(C(F)(F)F)c2)CC1,25*,108,12,12,i,111
Cc1cc2c(cc1C)N(C(=O)CCl)CCN2C(=O)CCl,.,.,.,.,i,.
CC1Cc2ccccc2N1C(=O)CN1C(=O)NC(C)(CCc2ccccc2)C1=O (centres undefined),i,86,-9,0,i,94
COCCN(C)Cc1cn(-c2ccc(F)cc2F)nc1-c1ccccc1C,i,102,3,0,i,100
CC(C)Cc1ccc(C(C)C(=O)OCC(=O)c2c[nH]c3ccccc23)cc1 (centres undefined),100*,105,2,14,i,105
Cc1ccc2cc(C3CC(c4cccs4)=NN3S(C)(=O)=O)c(Cl)nc2c1 (centres undefined),i,-4.0*,5,2,i,97
C[C@@H](NC(=O)[C@@H]1Cc2ccccc2CN1)C(=O)NCc1ccco1,i,111,3,-2,i,99
COc1ccc(C(=O)CSc2ccc(-c3ccccc3)nn2)cc1,i,97,6,-1,i,95
C/C(Cc1ccccc1)=N\NC(=O)CNC(=O)c1ccccc1F,i,99,-3,0,i,102
Cc1cccc(/C=C2/Sc3ccc(C(=O)NCCN4CCCC4)cc3NC2=O)c1,i,183*,46*,14,i,105
COc1ccc(CCN2C(=O)C(O)=C(C(C)=O)C2c2ccccc2OC)cc1OC (centres undefined),i,90,-4,-1,i,85
COc1ccc(NC(=O)c2cccc(S(=O)(=O)Nc3ccc(Br)cc3)c2)cn1,25*,115,7,6,i,99
COc1ccc(CN2CCNC(=O)C2CC(=O)NC2CCCCCCC2)cc1C (centres undefined),i,128,28*,0,i,108
C/C(=N/NC(=O)CSc1nc2ccccc2s1)c1ccncc1,i,90,-10,0,i,92
COc1ccc(NS(=O)(=O)c2ccc(N3CCCC3=O)cc2)cn1,i,100,-1,1,i,101
SMILES,TMEM16A inh,MEKK2 WT-MEK5,MEKK2mut PB1 HTS,NTR1 ag,TMEM16A act,MEKK3 PB1 HTS
Cc1cccc(CN2C(=O)/C(=C\c3ccc(C(=O)NCCCN4CCN(C)CC4)cc3)Oc3ccccc32)c1,i,162*,36*,13,i,105
O=C(NCC(c1cccs1)N1CCOCC1)c1ccccc1NS(=O)(=O)c1ccc(Cl)c([N+](=O)[O-])c1 (centres undefined),25*,94,5,10,i,101
CCOC(=O)C(Cc1ccccc1)NC(=O)CCc1nnc2ccc(N3CCCC3)nn12 (centres undefined),i,100,-4,2,i,101
C=C(C)Cn1c(C)cc(C)c(S(=O)(=O)c2cccc(C)c2)c1=O,100*,101,-3,0,i,104
CCOC(=O)[C@H]1[C@H]2COc3ccc(Cl)cc3[C@@H]2N2C(=O)c3ccc(F)cc3NC(=O)[C@@]12C,i,.,.,-3,-13*,.
COC(=O)Cc1ccc(NC(=O)c2ccc(C(C)(C)C)cc2)cc1,100*,94,-6,5,i,99
N#CC(C(=O)C12CC3CC(CC(C3)C1)C2)c1nc2ccccc2[nH]1 (centres undefined),i,92,2,16,-9.5*,93
CCCC1=NN(C(=O)C(=O)Nc2ccc(Br)cc2)C(O)(C(F)(F)F)C1 (centres undefined),25*,79,-21,1,i,79
O=C(NCCNC(=O)c1ccco1)c1ccco1,i,99,2,-1,i,99
CN(Cc1ccccc1)C(=O)CN1C(=O)NC(C)(c2ccc(Cl)cc2)C1=O (centres undefined),i,99,-1,0,i,101
O=C(NC1CCCCC1)NC1CC2CCC(C1)N2Cc1nnnn1Cc1ccc2c(c1)OCO2 (centres undefined),i,.,.,1,i,.
COc1cccc(NC(=O)Cn2c3ccccc3c3nc4n(c(=O)c32)CCCS4)c1,i,102,-2,1,-52*,102
Nc1cccc(Oc2ccc3c(c2)C(=O)N(CC2CCCO2)C3=O)c1 (centres undefined),i,?,-34,1,i,?
CN(Cc1cccc(F)c1)C(=O)CNS(=O)(=O)c1ccc2ccccc2c1,i,100,2,-1,i,100
O=S(=O)(Cc1ccccc1)N1CCc2ccccc21,i,.,74*,-4,.,90
COc1cc(OC)c2c(-c3ccccc3)cc(=O)oc2c1C(CC(=O)N1CCN(c2ccccc2)CC1)c1ccc2c(c1)OCO2 (centres undefined),.,145*,0,.,.,131*
O=c1[nH]c(SCc2ccccc2)nc2c1sc1ccccc12,i,103,-1,0,i,104

# Screening results: PubChem BioAssay, several laboratories
